S1P4 antag – antagonists of human S1P4 receptor. O95977. S1P4-expressing cells, antagonist mode, reporter read-out. inhibition, % at 4.98 µM. actives 0.26% (n = 220,000). AID 1510; in the data active = inhibition above about 29%;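 also: 0% = wells stimulated with agonist and 100% = vehicle wells without agonist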
PERK inhibitor – blocks human PERK kinase | Q9NZJ5 | CHO PERK-DD fusion, SEAP luminescence translation reporter | inhibition, % at 5.6 µM | actives 0.17% (n = 220,000) | AID 1416;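 active = inhibition above the mean inhibition of all tested compounds plus 3 SD, set separately per screening campaign, cut at about 2.9% in these data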;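 also: PERK kinase domain activated by AP20187 dimerizer at 100 nM; 0% = DMSO with dimerizer and 100% = rapamycin at 8.4 µM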
S1P4 agonist – human S1P4 receptor agonism; O95977; S1P4-expressing cell line, agonist reporter assay; activation, % at 4.98 µM; actives 0.35% (n = 220,000); AID 1509; in the data active = activation above about 11%;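 also: 0% = DMSO vehicle and 100% = reference agonist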
S1P3 antag – S1P3 (human) receptor antagonism | CHO S1P3 NFAT-BLA reporter, FRET fluorescence, antagonist mode | actives 0.27% (n = 170,000) | Q99500 | inhibition, % at 4.98 µM;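 active = inhibition above the plate cutoff, the mean inhibition of test wells on that plate plus 3 SD, cut at about 28% in these data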;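 also: cells challenged with S1P at its EC80 of 0.8 µM; blue over green emission ratio from cleaved BLA substrate after 4 h stimulation; 0% = S1P-stimulated wells and 100% = unstimulated DMSO-only wells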
Target sequence (Q99500 whole entry, looked up): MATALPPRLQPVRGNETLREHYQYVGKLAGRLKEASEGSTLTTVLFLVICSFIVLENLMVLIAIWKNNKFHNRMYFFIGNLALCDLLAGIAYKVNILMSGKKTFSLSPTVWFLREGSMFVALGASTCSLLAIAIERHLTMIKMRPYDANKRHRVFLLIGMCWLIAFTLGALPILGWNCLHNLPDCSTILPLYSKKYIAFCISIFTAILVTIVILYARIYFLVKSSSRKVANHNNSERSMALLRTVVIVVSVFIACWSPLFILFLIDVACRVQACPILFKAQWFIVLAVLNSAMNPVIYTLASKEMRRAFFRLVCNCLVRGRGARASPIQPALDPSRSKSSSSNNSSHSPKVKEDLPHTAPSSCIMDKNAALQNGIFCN
m-calpain inh – calpain II (pig) inhibition; purified calpain II, fluorogenic peptide substrate, 30 min; inhibition, % at 16 µM; actives 0.37% (n = 220,000); AID 1236;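 active = inhibition above about 50%, limit read from the data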
S1P4 antag conf – human S1P4 antagonism, confirmation. shares compounds with S1P4 antag. AID 1524. actives 71% (n = 520). inhibition, % at 4.98 µM. S1P4-expressing cell line, antagonist mode, reporter read-out; in the data active = inhibition above about 30%
S1P1 antag – blocks human S1P1, counter-screen for S1P4 antagonists; shares compounds with S1P4 antag; cell-based S1P1 antagonist counterscreen, inhibition; inhibition, % at 4.98 µM; actives 37% (n = 520); AID 1564; in the data active = inhibition above about 40%;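 also: receptor stimulated with S1P near its EC80; 0% = agonist stimulated wells and 100% = vehicle only wells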
* = called active by the depositor; i = inactive; . = no result given. Only some compounds are listed: those with a hit (about 1.3% of all), similar ones and a draw of the others.

SMILES	S1P4 antag	PERK inhibitor	S1P4 agonist	S1P3 antag	m-calpain inh	S1P4 antag conf	S1P1 antag
CC(C)c1onc(C(=O)N2CCOCC2)c1[N+](=O)[O-]	-6.7	1.1	-0.5	-3.7	17.3	.	.
CCOC(=O)CCS(=O)(=O)c1nc(-c2ccccc2)cc(C(F)(F)F)n1	84.3*	-0.3	-2.4	-8.1	-29.7	114.0*	51.7*
CCOc1ccc(-c2nc(-c3ccccc3)no2)cc1OCC	78.4*	1.1	1.3	-13.4	3.3	-2.9	-42.4
Fc1c(F)c(F)c(/C=N/NC(=S)Nc2cccnc2)c(F)c1F	39.9*	1.2	-3.0	-3.7	-20.1	65.8*	18.7
Cc1ccc(-c2nc(C=Nc3ccc(O)cc3)c(O)o2)cc1	30.8*	0.6	-1.0	18.2	5.1	43.1*	39.5
O=C(/C=C/c1ccc(Br)cc1)c1ccco1	54.1*	0.1	-1.0	-0.9	29.3	80.6*	17.6
N#Cc1ccc(/C=C/C(=O)c2ccccc2)cc1	86.3*	0.3	-0.7	1.1	11.6	89.9*	21.9
CCCN1C(=O)S/C(=C/c2ccc(N3CCOCC3)o2)C1=O	33.1*	0.9	-2.5	-3.7	34.1	14.0	6.7
COc1ccc(N(CC(=O)Nc2ccccc2C(N)=O)S(=O)(=O)c2ccc(C)c([N+](=O)[O-])c2)cc1	-6.9	-0.4	-0.3	-6.1	-32.7	.	.
O=C(/C=C/c1ccccc1O)c1ccc(Cl)cc1	45.6*	0.3	-1.2	-4.1	14.4	59.4*	23.8
CC(C)(C)c1cc2nc(N)nc(N)n2n1	15.4	0.7	-0.1	-4.7	-11.9	.	.
CNC(=S)NNC(=O)c1sccc1OCc1ccc(Cl)cc1Cl	-17.4	1.1	3.3	.	2.8	.	.
O=c1c(Cl)c(Cl)cnn1Cc1ccc(F)cc1	60.1*	0.4	-3.9	-1.2	25.9	104.9*	31.0
COC(=O)c1cc(=O)n(-c2ccc(F)cc2)c(=Nc2ccc(F)cc2)s1	29.3*	-0.3	4.2	13.2	-14.0	99.6*	75.5*
Oc1ccc(C2C=C(c3ccc(F)cc3)Nc3ncnn32)cc1 (stereo not drawn)	42.5*	2.1	-0.7	23.8	-20.3	14.2	30.0
COc1cc2c3nnc(-c4ccccc4)c-3cn(Cc3ccccc3F)c2cc1OC	84.1*	1.3	-5.3	11.5	-94.2	85.7*	128.1*
Cc1cc(Cl)n2c(nc3ccccc32)c1C#N	44.5*	-0.2	5.0	14.9	-370.0	108.0*	69.4*
COC(=O)CCS(=O)(=O)c1nc(-c2ccccc2)cc(C(F)(F)F)n1	60.3*	-1.6	1.0	.	4.9	113.1*	33.8
O=C(Cn1ncc(Cl)c(Cl)c1=O)c1ccc(Cl)cc1	43.9*	0.1	-0.6	.	-13.9	106.8*	62.9*
Cc1nonc1CC(=O)N1CCCC(C(=O)c2ccc(Cl)cc2)C1 (stereo not drawn)	-9.7	0.4	-0.4	-4.7	-26.2	.	.
CCC1CCCCN1C(=O)c1cccc(S(=O)(=O)Nc2cc(C(F)(F)F)ccc2Cl)c1 (stereo not drawn)	-11.6	0.3	1.4	-14.4	-9.3	.	.
O=C(N/N=C/c1cn(-c2cccs2)nc1-c1ccccc1)c1ccccc1O	0.5	-0.7	-0.7	-2.0	-33.2	.	.
c1ccc(-c2nccc(-c3ccc4c(c3)OCO4)n2)cc1	-12.9	0.2	1.3	-20.1	-55.7	.	.
Cc1ccccc1OCC(=O)N/N=C/c1ccncc1	-3.5	0.6	2.6	-8.4	-9.3	.	.
CCC(=O)Nc1nnc(SCC(=O)Nc2ccc(F)cc2)s1	-19.3	0.7	0.1	-25.4	-23.2	.	.
SMILES	S1P4 antag	PERK inhibitor	S1P4 agonist	S1P3 antag	m-calpain inh	S1P4 antag conf	S1P1 antag
CCCC(=O)Nc1ccccc1-c1nnc(SCC)[nH]c1=O	-3.6	0.4	2.3	-4.7	-8.2	.	.
CCCCC1=CC2=C(c3ccco3)C(=O)C(C)(OC(=O)c3ccc(OC)cc3)C(=O)C2=CN1C1CCCCC1 (stereo not drawn)	.	.	.	.	-62.0	.	.
O=C(CSc1nnc(NC(=O)c2ccco2)s1)Nc1ccc2c(c1)OCCO2	11.9	-0.5	-1.0	-5.9	-2.5	.	.
C[n+]1nc(Nc2cccc3ccccc23)sc1-c1ccc(C(=O)O)cc1	.	.	.	.	-27.0	.	.
Cc1nc2ccccc2n1CC(=O)N1CC(=O)Nc2ccccc21	-3.6	1.1	-4.0	-6.2	10.2	.	.
Cc1ccc(NC(=O)C(=O)NCC2CCCO2)cc1 (stereo not drawn)	78.8*	0.6	-1.7	-20.5	-1.0	-7.8	-11.5

Screening results: PubChem BioAssay, several laboratories
